Source: PubChem
Most compounds without a hit are left out; they make up all but 2.4% or so of the library.
D2 ag-1: activates the human D2 dopamine receptor; P14416; HEK293 T-REx D2 cells, calcium flux agonist mode; activation, % at 2 µM; 340,000 tested, 0.53% active;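 active = activation over 3 SD above normal in the single-dose calcium agonist read, cut at about 30% in these data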; also: 0% is about no effect
Target sequence (P14416 whole entry, looked up): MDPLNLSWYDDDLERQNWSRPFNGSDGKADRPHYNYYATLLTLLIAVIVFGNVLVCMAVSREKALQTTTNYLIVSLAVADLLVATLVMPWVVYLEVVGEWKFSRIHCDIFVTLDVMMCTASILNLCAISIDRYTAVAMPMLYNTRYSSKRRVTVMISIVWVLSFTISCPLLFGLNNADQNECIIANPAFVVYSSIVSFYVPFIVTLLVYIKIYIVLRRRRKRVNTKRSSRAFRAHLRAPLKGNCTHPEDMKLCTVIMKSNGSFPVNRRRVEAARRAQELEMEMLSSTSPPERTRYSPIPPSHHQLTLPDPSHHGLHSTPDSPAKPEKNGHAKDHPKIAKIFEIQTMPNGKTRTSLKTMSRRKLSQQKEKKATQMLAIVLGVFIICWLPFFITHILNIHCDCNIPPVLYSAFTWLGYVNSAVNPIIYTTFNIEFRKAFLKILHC
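Agonism is scored from calcium flux in a force-coupled, inducible HEK293 cell line expressing D2, read kinetically for 180 s after compound addition against dopamine controls.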
D2 PAM-1: positive allosteric modulators of human D2 dopamine receptor. 340,000 tested, 0.34% active. P14416. HEK293 T-REx D2, calcium flux, EC20 dopamine potentiation. potentiation, % at 10 µM;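 active = potentiation over 3 SD above the plate norm, cut at about 30% in these data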; also: 0% is about no effect
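Cells plated with tetracycline inducer and held overnight at 30 C; calcium dye loaded 30–90 min at room temperature; baseline taken, compound added and read 180 s; EC20 dopamine then added and read 180 s.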
D2 PAM-2: human D2 receptor positive allosteric modulation. P14416. DiscoveRx D2 beta-arrestin cells, luminescence, 90 min; 100% = 57 uM dopamine signal. potentiation, % (no concentration beside the values). 360,000 tested, 0.23% active. AID 624464; in the data active = potentiation above about 50%; inconclusive = mostly about 30% to 49%
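D2 cells co-treated with compound plus 50 nM dopamine (EC20) for 90 min at 37 deg C to detect potentiation. Beta-arrestin recruitment was read as enzyme-fragment luminescence after 1 h at ambient temperature. Full response was set by 57 uM dopamine.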
D2 ag-2: human D2 receptor agonism in beta-arrestin assay. DiscoveRx PathHunter D2 beta-arrestin, luminescence, 90 min; 100% = 57 uM dopamine signal. activation, % (no concentration beside the values). 360,000 tested, 0.084% active. P14416; in the data active = activation above about 40%; inconclusive = between about 15% and that limit
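DiscoveRx PathHunter D2 beta-arrestin cells (2,100/well) attached overnight, then compound-stimulated 90 min at 37 C in HBSS/10 mM HEPES/0.1% Tween-20 buffer; beta-galactosidase complementation read by luminescence after 1 h at ambient temperature. Dopamine 57 uM final (EC100) as control.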
D2 antag: D2 dopamine receptor (human) antagonism; P14416; HEK293 TREx D2 cells, calcium flux, dopamine EC80; inhibition, % at 10 µM; 340,000 tested, 2% active; AID 485344; in the data active = inhibition above about 30%; inactive = below that, where a call was filed; also: 0% is about no effect
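Measurement of antagonist activity uses fluorescent calcium dye in inducible HEK293 T-REx D2 cells: 10 s baseline, compound addition with 180 s read, EC80 dopamine addition with a further 180 s read.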
Numbers without * were called inactive.

`CCN(CC)CCNCC(O)(c1ccc(Cl)cc1)c1ccc(Cl)cc1` gave D2 PAM-1 -25, D2 PAM-2 -16 and D2 ag-2 -1.
C=CCNC(=S)Nc1sc2c(c1C(=O)OCC)CCN(C(=O)OCC)C2 was read as D2 ag-1 0, D2 PAM-1 40*, D2 PAM-2 -17, D2 ag-2 -1 and D2 antag -13.
Screening COc1ccccc1OCCC(=O)OCC(=O)Nc1ccc(Br)cc1 returned D2 ag-1 0, D2 PAM-1 -24, D2 PAM-2 -9, D2 ag-2 -4 and D2 antag 91*.
COc1ccc(CCNC(=O)CCC(=O)c2cccs2)cc1OC was read as D2 ag-1 27, D2 PAM-1 -9, D2 PAM-2 -4, D2 ag-2 -4 and D2 antag 44*.
Screening CC(O)CNCCCOc1ccc(Cl)cc1C(C)(C)C (stereo not drawn) returned D2 ag-1 1, D2 PAM-1 -14, D2 PAM-2 -13, D2 ag-2 1 and D2 antag -18.
For O=C(N1CCN(c2ccccc2)CC1)C(F)(F)C(F)F the results were D2 ag-1 21, D2 PAM-1 -10, D2 PAM-2 -18, D2 ag-2 5 and D2 antag 6.
CC(=O)c1cccc(NC(=O)c2ccc3c(c2)N(Cc2ccc(C)cc2)CCS3)c1 was read as D2 ag-1 1 and D2 PAM-1 -5.
Screening CCOC(=O)C(NC(=O)c1ccccc1)=C1C=C(C)OC(C)=C1 returned D2 ag-1 0, D2 PAM-1 30*, D2 PAM-2 -3, D2 ag-2 -1 and D2 antag 12.
For CCc1ccc(-c2nc(CS(=O)CC(=O)NCCN3CCCCCC3)c(C)o2)cc1 (stereo not drawn) the results were D2 ag-1 1, D2 PAM-1 4, D2 PAM-2 -19, D2 ag-2 -3 and D2 antag -3.
For O=C(C1CCN(S(=O)(=O)c2ccccc2)CC1)N1CCc2ccccc21 the results were D2 ag-1 98*, D2 PAM-1 -12, D2 PAM-2 -4, D2 ag-2 -2 and D2 antag 28.
For O=[N+]([O-])c1cc(-c2nnc(C34CC5CC(CC(C5)C3)C4)o2)cc([N+](=O)[O-])c1 the results were D2 ag-1 -1, D2 PAM-1 -1, D2 PAM-2 145*, D2 ag-2 inconclusive and D2 antag -6.
For CN(C)S(=O)(=O)c1cccc(C(=O)Nc2ccccc2)c1 the results were D2 ag-1 0, D2 PAM-1 3, D2 PAM-2 -4, D2 ag-2 6 and D2 antag 47*.
COc1ccc(/C=C2\CCCC(C(=O)C(F)(F)F)=C2O)cc1 was read as D2 ag-1 0, D2 PAM-1 17, D2 PAM-2 -11, D2 ag-2 -2 and D2 antag 20.
For Cc1ccccc1Cn1cnc2nc3c(cc2c1=O)CC(C)CC3 (stereo not drawn) the results were D2 ag-1 0 and D2 PAM-1 4.
Screening N#Cc1ccc(NC(=O)COC(=O)CSc2nnc(-c3ccc(Cl)cc3)o2)cc1 returned D2 ag-1 2, D2 PAM-1 -1, D2 PAM-2 2, D2 ag-2 0 and D2 antag 31*.
`O=C(NCc1cccnc1)c1ccc(-c2cccc(Cl)c2Cl)o1` gave D2 ag-1 2, D2 PAM-1 10, D2 PAM-2 -29, D2 ag-2 -3 and D2 antag 59*.
COc1ccccc1S(=O)(=O)Cc1ccc(C(=O)NCc2ccc(Cl)cc2)o1 was read as D2 PAM-1 0.
`COc1ccc(-n2nc(-c3ccc(C)cc3)c3cnc4cc(F)c(F)cc4c32)cc1` gave D2 ag-1 0 and D2 PAM-1 -5.
Screening N=c1c(C(=O)NCc2ccco2)cc2c(=O)n3ccccc3nc2n1Cc1ccccc1 returned D2 ag-1 0, D2 PAM-1 -22, D2 PAM-2 -32, D2 ag-2 -3 and D2 antag 38*.
`CCC(C)Nc1nc2c(c(=O)n(C)c(=O)n2C)n1Cc1cccc(C)c1` (stereo not drawn) gave D2 ag-1 -2, D2 PAM-1 -7, D2 PAM-2 10, D2 ag-2 -1 and D2 antag 15.
`COc1ccc(CNC(=O)c2ccc3c(c2)nc2n3CCC(C)C2)c(OC)c1` (stereo not drawn) gave D2 ag-1 0 and D2 PAM-1 -8.
Screening Cc1ccc(NC(=O)N2CCN(C/C=C/c3ccccc3)CC2)cc1 returned D2 ag-1 1, D2 PAM-1 0, D2 PAM-2 -3, D2 ag-2 -2 and D2 antag -9.
`Cc1ccn2c(=O)nc(SCC(=O)Nc3cc(C)on3)nc2c1` gave D2 ag-1 -1, D2 PAM-1 -10, D2 PAM-2 1, D2 ag-2 -1 and D2 antag 42*.
Screening CN(C)S(=O)(=O)c1ccc2c(c1)N(CC(=O)NCc1ccccc1)C(=O)C1CCCCN21 (stereo not drawn) returned D2 ag-1 0 and D2 PAM-1 6.
Screening CCOC(=O)N/N=C/c1cc(OC)c(O)c(OC)c1 returned D2 ag-1 0, D2 PAM-1 -7, D2 PAM-2 -10, D2 ag-2 4 and D2 antag -15.
Screening Cc1ccc(CNC(=O)c2ccc([N+](=O)[O-])o2)cc1 returned D2 ag-1 0, D2 PAM-1 -7, D2 PAM-2 56*, D2 ag-2 -14 and D2 antag 0.
Screening CC(C)CCNC(=O)CCn1c(=S)oc2ccccc21 returned D2 ag-1 0, D2 PAM-1 44*, D2 PAM-2 -7, D2 ag-2 -5 and D2 antag -2.
`COC(=O)c1c(NC(=O)Cc2coc3cc(C)ccc23)sc2c1CCCC2` gave D2 ag-1 0 and D2 PAM-1 9.
`CC(C)Cn1c(=S)[nH]c2cc(C(=O)O)ccc2c1=O` gave D2 ag-1 1, D2 PAM-1 9, D2 PAM-2 -8, D2 ag-2 -3 and D2 antag 31*.
`Cc1onc(-c2ccccc2Cl)c1C(=O)Nc1sc2c(c1C#N)CCC2` gave D2 ag-1 0, D2 PAM-1 10, D2 PAM-2 3, D2 ag-2 0 and D2 antag -11.
`CCOC(=O)Nc1sc(NS(=O)(=O)c2ccccc2)nc1C` gave D2 ag-1 0, D2 PAM-1 -6, D2 PAM-2 86*, D2 ag-2 12 and D2 antag 1.
For Cc1ccc(NC(=O)CN(C)C(=O)Cn2c(=O)oc3ccccc32)cc1 the results were D2 ag-1 1, D2 PAM-1 7, D2 PAM-2 -12, D2 ag-2 2 and D2 antag -2.
